Compounds without any hit were thinned out: in the full panel of roughly 83,000, 20% have a hit.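 A percent growth of 40 corresponds to 60% growth inhibition; 0 means no net growth; -100 means all cells died. Active threshold: below 10.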 Calls of active or inactive are those of the source.
What follows are compounds tested on MDA-MB-468 breast (assay: NCI-60 one-dose screen, 48 h (100 = growth as untreated, 0 = no growth, -100 = all killed)). Details: 10 µM unless noted.

SMILES	growth
CSc1nnc(-c2sc3nnc(-c4ccccc4)c(-c4ccccc4)c3c2O)o1	78.9% (inactive)
Oc1ccccc1N=Cc1c(O)ccc2ccccc12	83.2% (inactive)
NCC(=O)NS(=O)(=O)OC[C@H]1O[C@@H](n2cnc3c(N)ncnc32)[C@H](O)[C@@H]1O	-34.3% (active)
CC(C)N1CCN(c2ccc(OC[C@H]3CO[C@](Cn4cncn4)(c4ccc(Cl)cc4Cl)O3)cc2)CC1	78.9% (inactive)
O=C(Nc1ccc(F)c(F)c1)c1cc(-c2ccc(F)cc2F)ccc1O	-8.51% (active)
COc1cc(C2=NN(C=O)C(c3cccc(Nc4ccnc5cc(C(F)(F)F)ccc45)c3)C2)cc(OC)c1OC (centres undefined)	42.8% (inactive)
Cc1nnc(Nc2ccc(NC(=O)Nc3ccc(Cl)cc3)cc2)c2ccccc12	6.44% (active)
COC(=O)c1[nH]c(=O)c(C#N)c(C(=O)OC)c1C(=O)c1ccccc1	102% (inactive)
COc1ccc(C2CC(=O)c3c(nc4ccc(Cl)cc4c3N)C2)cc1 (centres undefined)	104% (inactive)
Cc1cccc2c1O/C(=C\c1ccc([N+](=O)[O-])o1)C2=O	-58.1% (active)
COc1ccc(-c2cn(Cc3ccc4c(Br)cc(Br)c(O)c4n3)nn2)cc1	72.2% (inactive)
CC(=O)Nc1ccc(/C=N/N2CCCCCC2)cc1	98.6% (inactive)
Cc1cc2cc3ccc(N(C)C)cc3nc2cc1N	-56.8% (active)
Cc1nn(-c2nc3ccccc3[nH]2)c2c1C(c1ccc3c(c1)OCO3)CC(=O)N2 (centres undefined)	47.7% (inactive)
N#Cc1c(-c2cccs2)cc(-c2cnccn2)nc1SCC(=O)N/N=C/c1cccs1	64.6% (inactive)
CN(CCNCc1ccccn1)CCNCc1ccccn1	-15.6% (active)
O=C(/C=C/c1c(-c2ccccc2)[nH]c2ccccc12)S(=O)(=O)c1ccccc1	18.7% (inactive)
COc1ccc(OC)c(Cn2cc3c(c2-c2ccccc2)CCc2cnoc2-3)c1	29.7% (inactive)
Oc1ccc(CSc2nnc(-c3cnccn3)o2)c2cccnc12	7.59% (active)
Cc1ccc(Nc2cc(N)nc(N)n2)cc1Cl	77.8% (inactive)

SMILES	growth
COc1ccc(Nc2nc(NCc3ccccc3)c3ccccc3n2)cc1	40.2% (inactive)
O=C(Nc1ccc(F)cc1)Nc1ccccc1CNc1nc(Nc2ccc(OCCN3CCCC3)cc2)ncc1Cl	-44.1% (active)
Oc1ccc(Cn2cc3c(c2-c2ccccc2)CCc2cnoc2-3)cc1	89.2% (inactive)
Cc1ccc2sc3c(NCCCNCCO)nc4ccccc4c3c(=O)c2c1	42.5% (inactive)
Cc1cc(NC(=O)Nc2cc(Cl)ccc2C)no1	105% (inactive)
Cc1ccc(C)c2c1CCC2=O	63.4% (inactive)
NC(=O)c1cc(I)ccc1NC(=O)/C=C/c1ccccc1	51.9% (inactive)
O=C(/C=C\c1ccccc1)N1c2ccccc2CC1c1c[nH]c2ccccc12 (centres undefined)	80.6% (inactive)
CSc1ccc(N(C)c2nc(C)nc3c2CCC3)cc1	46.8% (inactive)
COc1cc(NS(C)(=O)=O)ccc1Nc1c2ccccc2nc2c(C)cccc12	-14.3% (active)
CN(C)Cc1ccc(NC(=O)c2cncc(C#Cc3cnc(N)c4ncccc34)c2)cc1F	72.3% (inactive)
O=C(NCCCNc1cc(-c2cn(-c3ccccc3)nc2-c2cccc(O)c2)ccn1)c1ccc(F)cc1	-41.4% (active)
CN(C)CCC(CCN(C)C)(C(=O)O)c1ccccc1	102% (inactive)
Cc1cc(C)c(O)c(C(=O)CC(Br)C(=O)O)c1 (centres undefined)	74.9% (inactive)
CCCCNCCCN(CCCC)CCCNCCCC	94.2% (inactive)
Cc1nc(NC(=S)Nc2ccc(F)cc2)sc1C(=O)NNC(=S)Nc1ccc(F)cc1	44.6% (inactive)
CCN1C(=O)N(CC)C2Nn3c(s/c(=C4\C(=O)N(CC(C)C)c5ccccc54)c3=O)=NC21 (centres undefined)	15.8% (inactive)
CN1C(=O)C(C2=NN(C=O)C(c3ccc(F)cc3)C2)C(=O)N(C)C1=O (centres undefined)	89.4% (inactive)
c1ccc2c(c1)oc1cc3sccc3nc12	102% (inactive)
